This is a sample that favours compounds with a hit; in the whole collection about 31% have one here.
CYP2C19 inh = human CYP2C19 inhibition. P33261. CYP2C19 Supersomes, luciferin-H EGE luminescence, 30 min. 21% of 96,000 active. inhibition, % at 5 µM;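 active means CYP2C19 inhibition above a set limit at 5 µM in the primary screen, cut at about 50% in these data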;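 further: plate controls were negative control wells for no effect and 2.5 mM tranylcypromine positive control for full effect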
CYP2C19 activ = activators of human cytochrome P450 2C19; recombinant CYP2C19, luciferin-H EGE luminescence; active compounds read high; 0 = fully inhibited enzyme, 1 = untreated enzyme; activation factor at 5 µM; 96,000 tested, under 10 active;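 active means activation factor of at least 2 at 5 µM in the primary screen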;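 further: 0 = wells with 2.5 mM tranylcypromine and 1 = vehicle-only wells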
CYP2C9 inh = inhibitors of human CYP2C9; P11712; CYP2C9 Supersomes, luciferin-H conversion, luminescence; inhibition, % at 5 µM; 20% of 96,000 active;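 active means blocking of liver enzyme CYP2C9 beyond about 50% at 5 µM, limit read from the data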
CYP2C9 activ = CYP2C9 (human) activation. recombinant CYP2C9, luciferin-H conversion, luminescence; active compounds read high; factor 1 = untreated enzyme, 0 = blocked. activation factor at 5 µM. 1.4% of 96,000 active. AID 1024;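 active means activation factor of 2 or more for CYP2C9 at a 5 µM dose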;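 further: 0 = sulfaphenazole-blocked wells and 1 = vehicle-only wells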
An asterisk follows results filed as active.

SMILES	CYP2C19 inh	CYP2C19 activ	CYP2C9 inh	CYP2C9 activ
Clc1ccc(CSc2nnc(CNc3cccc(Cl)c3)o2)cc1	53*	0.5	25	0.7
CCN(C(=O)c1cc(Cl)ccc1OC)c1ccccc1	72*	0.3	45	0.6
O=C(OCc1nnc(-c2ccccc2)o1)c1ccc(S(=O)(=O)NCc2ccco2)cc1	8	0.9	70*	0.3
Cn1c(CCNC(=O)c2ccco2)nc2cc(NS(=O)(=O)c3ccc(Cl)cc3)ccc21	89*	0.1	98*	0
Cc1nn(CCC#N)c(NC(=O)c2ccc(Cl)cc2Cl)c1P(=O)(Nc1ccc([N+](=O)[O-])cc1)N1CCOCC1 (stereo not given)	-6	1.1	11	0.9
Cn1nnnc1SCC(=O)NCCCc1ccccc1	14	0.9	-15	1.2
Cc1ccccc1N1C(=O)c2cccc3c(N(C)CCO)ccc(c23)C1=O	50*	0.5	15	0.9
CCOC(=O)Nc1cccc(Cl)c1C	9	0.9	-3	1
Cc1ccc2c(c1)sc1nc(=O)n(-c3cccc(Cl)c3)c(=O)n12	26	0.7	4	1
O=C(CCN1C(=O)c2ccccc2C1=O)NCc1ccncc1	34	0.7	26	0.7
O=C(CN(c1ccc(F)cc1)S(=O)(=O)c1ccccc1)NCc1ccco1	51*	0.5	73*	0.3
COC(=O)C1=C(C)NC(C)=C(C(=O)OC)C1c1cn(-c2ccccc2)nc1-c1ccco1	43	0.6	83*	0.2
O=C(OCn1nnc2ccccc2c1=O)c1ccc(S(=O)(=O)N2CCOCC2)cc1	-15	1.2	9	0.9
CCN(CC)S(=O)(=O)c1ccc(-c2nnc(SCC(=O)N3CCc4ccccc43)o2)cc1	17	0.8	66*	0.3
CCN1CCN(C(=O)c2ccccc2N(Cc2ccccc2)S(C)(=O)=O)CC1	6	0.9	-7	1.1
O=C(CSc1nnc(-c2ccco2)n1Cc1ccco1)NCc1ccccc1	66*	0.3	85*	0.2
CCOc1ccc(Cl)cc1CSc1n[nH]c(CC)n1	94*	0.1	72*	0.3
Cn1c(=O)c2c(nc(NCc3ccco3)n2C/C=C/c2ccccc2)n(C)c1=O	74*	0.3	26	0.7
COC(=O)c1sccc1-c1ccc(C(=O)Nc2cccc(Cl)c2)o1	43	0.6	72*	0.3
CCc1n[nH]c2c1/C(=N\O)CC(c1ccccc1)C2 (stereo not given)	96*	0	98*	0
N#C/C(=C(/O)COC(=O)c1ccc2c(c1)OCCO2)c1nc2ccccc2[nH]1	60*	0.4	76*	0.2
CCCCn1c(S(=O)(=O)O)nc2ccccc21	18	0.8	3	1
Cc1cccc(C2Nc3ccccc3C(=O)N2c2ccccc2)n1 (stereo not given)	71*	0.3	70*	0.3
CCCCNC(=O)C1C2C=CC3(CN(Cc4ccc(C)cc4)C(=O)C13)O2 (stereo not given)	-5	1.1	12	0.9
c1ccc(-c2nc3ccccc3c3nncn23)cc1	21	0.8	6	0.9
SMILES	CYP2C19 inh	CYP2C19 activ	CYP2C9 inh	CYP2C9 activ
c1ccc(Oc2ccc(-n3cnnn3)cc2)cc1	82*	0.2	43	0.6
Cc1occc1-c1nnc(SCC(=O)Nc2ccccc2)n1Cc1ccccc1	34	0.7	62*	0.4
CCCNC(=O)c1cnc(Sc2ncc(C(F)(F)F)cc2Cl)n1C	24	0.8	71*	0.3
O=C(Nc1ccccc1Br)C1CCC(=O)N1Cc1ccccc1Cl (stereo not given)	22	0.8	45	0.6
CC1(c2ccc(Cl)cc2)NC(=O)N(CC(=O)NC(=O)NCc2ccco2)C1=O (stereo not given)	66*	0.3	67*	0.3
COc1ccc(C2CC(c3ccccc3)Nc3nc(N)nn32)cc1 (stereo not given)	9	0.9	2	1
Cc1ccc2c(c1)N(CC(=O)NC1CCCCC1C)C(=O)CO2 (stereo not given)	43	0.6	-12	1.1
Cn1nc(-c2ccccc2)c(C(=O)Nc2ccc(C(F)(F)F)cc2)c1Cl	30	0.7	2	1
N#CCSc1nnc2ccc3ccccc3n12	16	0.8	-46	1.5
O=C(COC(=O)c1cnccn1)c1ccc2c(c1)CCCC2	0	1	-28	1.3
Cc1cccc(CCNS(=O)(=O)c2cnc[nH]2)c1	61*	0.4	92*	0.1

High-throughput results deposited in PubChem by Sanford-Burnham Center for Chemical Genomics.
